# Measurements: PubChem BioAssay
# For part of these data: Measured potencies and affinities stand elsewhere. Calls of active or inactive are those of the source.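 How the source made its calls, unless noted: active means dose curve with midpoint inside tested range, moderate steepness, plateau gap beyond fit error, low compound glow and bead-link interference; inactive means the rest.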
# Tests used:
# [1] = target: Cell division control protein 42 homolog (Homo sapiens) (UniProt P60953); test: wildtype Cdc42 GTP-binding inhibitors, dose response, biochemical, multiplex bead flow cytometry, Bodipy-FL-GTP (AID 1334;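 active means fitted half-maximal concentration within the tested range, moderate curve steepness, significant signal drop, and little compound fluorescence or bead-linkage interference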); details: bead-based flow cytometry, Bodipy-FL-GTP binding to GST-Cdc42; at 100 µM (top of the series) unless noted
# [2] = target: GTPase HRas (Homo sapiens) (UniProt P01112); test: inhibitors of GTP binding to wildtype Ras, dose response, biochemical, multiplex bead flow cytometry (AID 1335;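 active means fitted half-maximal concentration within 10 nM to 100 µM, steepness 0.5 to 2, significant signal drop, low assay interference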); details: bead-based flow cytometry, Bodipy-GTP binding to GST-Ras; at 100 µM (top of the series) unless noted
# [3] = test system: Ras-related protein Rab-7a (dog), GTP binding; test: Rab7 GTP binding inhibitors, potency, dose response, biochemical, wildtype, multiplex bead flow cytometry (AID 1336; call rule not given here)
# [4] = target: Ras-related C3 botulinum toxin substrate 1 (Homo sapiens) (UniProt P63000); test: wildtype Rac1 GTP binding inhibitors, dose response, biochemical, multiplex bead flow cytometry (AID 1340); details: GST-Rac1 beads, Bodipy-FL-GTP binding; at 100 µM (top of the series) unless noted
# [5] = target: GTPase HRas (Homo sapiens) (UniProt P01112); test: activated Ras mutant GTP binding inhibitors, dose response, biochemical, multiplex bead flow cytometry (AID 1341;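 active means dose-response curve with midpoint inside the tested range, moderate steepness, significant amplitude and little compound fluorescence or bead-attachment interference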;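 further: GST-tagged constitutively activated Ras mutant immobilized on beads and multiplexed with other GTPases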)
# [6] = RPL19A-GFP modulators, yeast TOR pathway, confirmation, cell-based, S. cerevisiae, flow cytometry, cherry picks, mother/daughter gates (AID 2270;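 active means GFP response below 50% of the DMSO control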); details: S. cerevisiae RPL19A-GFP strain, 3 h, at 10 µM, stronger effect = lower value, 100 = same GFP as DMSO wells
# [7] = LAP4-GFP expression modulators in yeast, confirmation, cell-based, cherry picks, flow cytometry, mother/daughter gates (AID 2271;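 active means GFP response above 150% of the DMSO control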;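 further: ratio of sample to DMSO plate mean so 100% equals DMSO level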); details: S. cerevisiae LAP4-GFP strain, 3 h, at 10 µM, stronger effect = higher value, 100 means same as DMSO control
# [8] = modulators of MEP2-GFP levels in yeast, confirmation, S. cerevisiae, flow cytometry GFP, cherry picks (AID 2272;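 active means GFP response above 150% of the DMSO control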;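 further: ratio of well signal to plate DMSO mean so 100% equals DMSO level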); details: S. cerevisiae MEP2-GFP strain, 3 h, at 10 µM, stronger effect = higher value
# [9] = AGP1-GFP expression modulators, hit retest, confirmation, cell-based, flow cytometry, S. cerevisiae, cherry picks (AID 2273;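 active means GFP response above 150% of the DMSO level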;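 further: median GFP channel fluorescence over the whole cell population gate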); details: S. cerevisiae AGP1-GFP strain, 3 h, at 10 µM
# [10] = modulators of CIT2-GFP expression in yeast, confirmation, S. cerevisiae, GFP fusion, cherry picks, mother/daughter gates (AID 2274;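 active means GFP response above 150% of the DMSO level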); details: S. cerevisiae CIT2-GFP strain, flow cytometry, 3 h, at 10 µM, stronger effect = higher value
# [11] = measured here: daughter cell gate
# [12] = measured here: mother cell gate
# Sequence of Cell division control protein 42 homolog (Homo sapiens) (P60953 whole entry, looked up): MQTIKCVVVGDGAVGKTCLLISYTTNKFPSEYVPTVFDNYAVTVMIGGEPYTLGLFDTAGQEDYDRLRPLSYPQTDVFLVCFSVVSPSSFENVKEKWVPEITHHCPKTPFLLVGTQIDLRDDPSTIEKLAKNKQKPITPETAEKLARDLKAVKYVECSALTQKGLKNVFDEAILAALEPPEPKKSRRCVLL
# Sequence of GTPase HRas (Homo sapiens) (P01112 whole entry, looked up): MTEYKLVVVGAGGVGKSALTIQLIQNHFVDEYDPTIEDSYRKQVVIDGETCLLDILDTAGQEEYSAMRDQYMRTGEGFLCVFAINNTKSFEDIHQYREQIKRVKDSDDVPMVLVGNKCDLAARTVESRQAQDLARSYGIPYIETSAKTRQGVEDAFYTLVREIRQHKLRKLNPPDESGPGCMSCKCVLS
structure (smiles),measurement,setting,value
Cc1ccc(SC(CC(=O)c2ccc(C(C)(C)C)cc2)C(=O)O)cc1 (configuration not stated),"fluorescence, percent of control (lower = inhibition)",[1],26.6%
same,"GTP binding, percent of control",[2],72.6%
same,outcome,[3],inactive
same,"GTP binding signal, raw median fluorescence (lower = inhibition) (MCF (arbitrary fluorescence units))",[4],240
same,outcome,[5],inactive
same,GFP response vs DMSO,[6],95.8% (inactive)
same,GFP response vs DMSO,[6]; [11],94%
same,GFP response vs DMSO,[6]; [12],97.3%
same,GFP response relative to DMSO,[7],106% (inactive)
same,GFP response relative to DMSO,[7]; measured here: daughter cell gate response,103%
same,GFP response relative to DMSO,[7]; measured here: mother cell gate response,111%
same,GFP response vs DMSO,[8],94.4% (inactive)
same,"GFP response, % of DMSO",[9],99.3% (inactive)
same,"GFP response, % of DMSO",[10],92.2% (inactive)
same,"GFP response, % of DMSO",[10]; [11],90.5%
same,"GFP response, % of DMSO",[10]; [12],91.8%
O=C(O)c1cc(Sc2ccc(Cl)cc2)nc2ccccc12,"fluorescence, percent of control (lower = inhibition)",[1],55.8%
same,"GTP binding, percent of control",[2],81.1%
same,outcome,[3],inactive
same,"GTP binding signal, raw median fluorescence (lower = inhibition) (MCF (arbitrary fluorescence units))",[4],29
same,outcome,[5],inactive
Cc1ccc(-n2c(-c3cnccn3)n[nH]c2=S)c(Br)c1,"fluorescence, percent of control (lower = inhibition)",[1],23.2%
same,"GTP binding, percent of control",[2],60.1%
same,outcome,[3],inactive
same,"GTP binding signal, raw median fluorescence (lower = inhibition) (MCF (arbitrary fluorescence units))",[4],190
same,outcome,[5],inactive
COc1ccc(-c2cc(=O)c3cc(OC)ccc3[nH]2)cc1,"GTP binding signal, raw median fluorescence (lower = inhibition) (MCF (arbitrary fluorescence units))",[4],229
CCCc1nc2c(=O)n(C)c(=O)nc-2n(C)n1,"GTP binding, percent of control",[2],84.4%
same,outcome,[3],inactive
same,outcome,[5],inactive
CCOC(=O)c1c(NC(=O)N/N=C/c2ccccc2OCC)sc(C(C)=O)c1C,"GTP binding signal, raw median fluorescence (lower = inhibition) (MCF (arbitrary fluorescence units))",[4],238
Cc1cccc2cc(CN(Cc3cccs3)C(c3nnnn3C3CCCC3)C(C)C)c(=O)[nH]c12 (configuration not stated),"GTP binding, percent of control",[2],60.6%
same,outcome,[3],inactive
same,"GTP binding signal, raw median fluorescence (lower = inhibition) (MCF (arbitrary fluorescence units))",[4],207
same,outcome,[5],inactive
O=S(=O)(c1cccc(-c2nnc(SCc3ccc(Cl)cc3)o2)c1)N1CCCCC1,"GTP binding signal, raw median fluorescence (lower = inhibition) (MCF (arbitrary fluorescence units))",[4],182
Cc1cc(C(=O)Cn2nc(C(=O)O)c3ccccc3c2=O)c(C)n1-c1ccc(OC(F)F)cc1,"fluorescence, percent of control (lower = inhibition)",[1],28.1%
same,"GTP binding, percent of control",[2],75.5%
same,outcome,[3],inactive
same,outcome,[5],inactive
O=C(/C=C/c1ccco1)Nc1ccc(-c2nc3ccccc3[nH]2)cc1,"GTP binding signal, raw median fluorescence (lower = inhibition) (MCF (arbitrary fluorescence units))",[4],273
CCOc1ccc(/C=C2\SC(N3CCc4ccccc4C3)=NC2=O)cc1,"GTP binding, percent of control",[2],59.8%
same,outcome,[5],inactive
CCCN1C(=O)/C(=C/C=C2\N(CC)c3ccccc3C2(C)C)SC1=S,"GTP binding, percent of control",[2],127%
same,outcome,[3],inactive
same,"GTP binding signal, raw median fluorescence (lower = inhibition) (MCF (arbitrary fluorescence units))",[4],176
same,outcome,[5],inactive
CC(C)C(NCc1c(Cl)cccc1Cl)C(=O)O (configuration not stated),"GTP binding, percent of control",[2],81.2%
same,outcome,[5],inactive
O=C(Nc1nnc(-c2ccc3c(c2)OCCO3)o1)c1ccc(Cc2ccccc2)cc1,"GTP binding, percent of control",[2],83.9%
same,outcome,[3],inactive
same,"GTP binding signal, raw median fluorescence (lower = inhibition) (MCF (arbitrary fluorescence units))",[4],144
same,outcome,[5],inactive
CC(=O)c1ccc(C#CC(=O)c2ccc([N+](=O)[O-])cc2)cc1,"GTP binding, percent of control",[2],204%
same,outcome,[3],inactive
same,"GTP binding signal, raw median fluorescence (lower = inhibition) (MCF (arbitrary fluorescence units))",[4],55.9
same,outcome,[5],inactive
OC(CNCCc1ccc(Cl)cc1)COc1ccc2ccccc2c1 (configuration not stated),"fluorescence, percent of control (lower = inhibition)",[1],40.2%
same,"GTP binding, percent of control",[2],85.7%
same,outcome,[3],inactive
same,outcome,[5],inactive
Cc1ccccc1N(CC(=O)N/N=C/c1ccccc1Cl)C(=O)c1ccccc1,"GTP binding signal, raw median fluorescence (lower = inhibition) (MCF (arbitrary fluorescence units))",[4],212
O=C(NCc1cccs1)c1cccnc1C(=O)O,"GTP binding, percent of control",[2],84.2%
same,outcome,[3],inactive
same,"GTP binding signal, raw median fluorescence (lower = inhibition) (MCF (arbitrary fluorescence units))",[4],0
same,outcome,[5],inactive
CCN(CC)c1ccc(/C=C(\C#N)C(=O)c2ccc(Br)cc2)cc1,"GTP binding signal, raw median fluorescence (lower = inhibition) (MCF (arbitrary fluorescence units))",[4],0
CC1CCN(c2ncccc2C(=O)O)CC1,"GTP binding signal, raw median fluorescence (lower = inhibition) (MCF (arbitrary fluorescence units))",[4],407
N#Cc1c(-c2ccccc2)nc(SCC(=O)Nc2ccccc2)[nH]c1=O,"GTP binding, percent of control",[2],47.2%
COC(=O)c1cccnc1SCCc1ccccc1,"GTP binding, percent of control",[2],125%
same,"GTP binding signal, raw median fluorescence (lower = inhibition) (MCF (arbitrary fluorescence units))",[4],72.5
same,outcome,[5],inactive
COc1cc(OC)c(-c2c3cc(O)c(=O)cc-3oc3cc(O)c(O)cc23)cc1OC,"GTP binding signal, raw median fluorescence (lower = inhibition) (MCF (arbitrary fluorescence units))",[4],480
Cc1ccc(C)c(OCCn2cc(C(=O)O)c3ccccc32)c1,"fluorescence, percent of control (lower = inhibition)",[1],47.5%
same,"GTP binding, percent of control",[2],91.6%
same,outcome,[3],inactive
same,"GTP binding signal, raw median fluorescence (lower = inhibition) (MCF (arbitrary fluorescence units))",[4],304
same,outcome,[5],inactive
CS(=O)(=O)c1ccc(C(=O)OCC(=O)NC(=O)C2CCCCC2)cc1[N+](=O)[O-],"GTP binding, percent of control",[2],76.2%
same,outcome,[3],inactive
same,"GTP binding signal, raw median fluorescence (lower = inhibition) (MCF (arbitrary fluorescence units))",[4],200
same,outcome,[5],inactive
CCOC(=O)c1cc([N+](=O)[O-])c([N+](=O)[O-])cc1NC(C)=O,"GTP binding, percent of control",[2],75%
same,outcome,[3],inactive
same,"GTP binding signal, raw median fluorescence (lower = inhibition) (MCF (arbitrary fluorescence units))",[4],241
same,outcome,[5],inactive
Cc1cccc(N=Cc2[nH]c3ccc(Br)c(Cl)c3c2O)c1,"GTP binding signal, raw median fluorescence (lower = inhibition) (MCF (arbitrary fluorescence units))",[4],240
